Bioassay records (PubChem)
Rows were chosen to be rich in hits. Some 9.2% of all compounds tested hit in one or more screens of this group.
Rab9 promoter act: qHTS Assay for Rab9 Promoter Activators | 2.8% of 320,000 active | Huh7 Rab9 promoter-luciferase reporter, luminescence, 24 h | AID 485297, 2010 | Potency, µM (doses to about 9.22 µM), for inactives: at the highest dose activation, negative = inhibition, hits mostly activators; further: % of control where 0% means no effect; nearly all actives have a fitted effect of over 60% in size
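Cell-based reporter: Huh7 stable for Rab9 promoter-driven luciferase, plated in reduced-serum medium with 10% FBS at 1500 cells/well, compound-treated 24 h at 37 °C, luminescence read after 10 min reagent.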
NPC1 prom act: qHTS Assay for NPC1 Promoter Activators; Huh7 NPC1 promoter luciferase reporter, 24 h; Potency, µM (highest dose often 9.22 µM), for the others: top-dose activation, most hits filed as activators; 2.4% of 320,000 active; further: % of control where 0% means no effect; nearly all actives have a fitted effect of over 60% in size
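Quantitative HTS used a cell-based reporter: Huh7 cells stably bearing the NPC1 promoter upstream of luciferase were treated with compounds for 24 h, and promoter activation was read as luminescence.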
FLuc modulator: qHTS profiling assay for firefly luciferase inhibitor/activator using purifed enzyme and Km concentrations of substrates (counterscreen for miR-21 project). Luciferin 4-monooxygenase (Photinus pyralis), P08659. 6.9% of 360,000 active. purified FLuc, Km substrates, luminescence inhibition. Potency, µM (titrated, usually from 57.5 µM), inactives show at the top dose activity change, negative = inhibition, most hits filed as inhibitors. AID 588342, 2011;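 further: plate controls were vehicle for no effect and reference inhibitor for full effect; nearly all actives have a fitted effect of over 55% in size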
Target sequence (P08659 whole entry, looked up): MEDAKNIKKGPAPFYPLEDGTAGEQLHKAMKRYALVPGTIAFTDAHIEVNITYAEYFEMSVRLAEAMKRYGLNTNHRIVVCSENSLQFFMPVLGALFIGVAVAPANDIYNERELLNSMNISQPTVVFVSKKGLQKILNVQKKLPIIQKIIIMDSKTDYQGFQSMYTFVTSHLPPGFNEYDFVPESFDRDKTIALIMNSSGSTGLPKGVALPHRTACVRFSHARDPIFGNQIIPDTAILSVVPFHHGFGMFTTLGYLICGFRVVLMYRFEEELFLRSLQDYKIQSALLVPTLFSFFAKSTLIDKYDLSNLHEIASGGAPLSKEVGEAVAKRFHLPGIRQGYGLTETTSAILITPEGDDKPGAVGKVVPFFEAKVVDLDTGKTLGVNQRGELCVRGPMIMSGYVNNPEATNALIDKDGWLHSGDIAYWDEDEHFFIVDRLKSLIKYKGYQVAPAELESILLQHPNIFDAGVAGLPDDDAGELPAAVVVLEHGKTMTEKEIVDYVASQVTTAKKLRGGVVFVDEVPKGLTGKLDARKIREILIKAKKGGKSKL
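Purified P. pyralis luciferase, 10 nM final, with Km-level 10 uM D-luciferin and 10 uM ATP in 50 mM Tris acetate pH 7.5, 10 mM Mg acetate, 0.01% Tween-20, 0.05% BSA; 6-point qHTS titration about 60 µM downward; luminescence read.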
ELG1 DNA repair: qHTS screen for small molecules that inhibit ELG1-dependent DNA repair in human embryonic kidney (HEK293T) cells expressing luciferase-tagged ELG1; HEK293T ELG1-luciferase reporter, luminescence, 16 h; DNA damage induced by 5-fluorouridine; Potency, µM (series often up to 46.1 µM), for the others: top-dose activity change, negative = inhibition, usual class: inhibitors; 2.3% of 330,000 active; AID 504467, 2011; further: on the % scale 0 is the no-effect control and ±100 the full control effect; nearly all actives have a fitted effect of over 55% in size
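Luminescence from the luciferase reporter, measured 30 min after ONE-Glo reagent at room temperature, was the read-out. Beforehand, 2,000 cells per well were exposed for 16 hr at 37 °C to 5-fluorouridine together with compound or vehicle.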
ELG1 genotox: qHTS screen for small molecules that induce genotoxicity in human embryonic kidney (HEK293T) cells expressing luciferase-tagged ELG1; 1.3% of 330,000 active; Potency, µM (titrated, usually from 46 µM), without a hit: top-dose activity change, positive = activation, actives largely listed as activators; HEK293T ELG1-luciferase reporter, luminescence, 16 h; AID 504466, 2011; further: % of control where 0% means no effect; nearly all actives have a fitted effect of over 60% in size
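Step 1: seed 2,000 HEK293T ELG1-luciferase cells per well. Step 2: add compound or DMSO, incubate 16 hr at 37 °C. Step 3: ONE-Glo, 30 min at room temperature, read luminescence.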
SMN2 splice up: qHTS Assay for Enhancers of SMN2 Splice Variant Expression. HEK293 SMN2-luciferase splicing reporter, luminescence, 30-36 h. Potency, µM (highest dose often 46.1 µM), for the others: at the top dose activity change, positive = activation, actives largely listed as activators. 2.8% of 210,000 active. AID 1458, 2008; further: % of control where 0% means no effect; nearly all actives have a fitted effect of over 55% in size
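HEK293 cells carry an SMN2 […]–luciferase reporter in which exon 7 inclusion puts luciferase in frame. Cells were plated 10-12 h before compound addition, then incubated 30-36 h at 37C. ONE-Glo luminescence was read; sodium butyrate at 4.5 mM final served as control.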
Numbers without * were called inactive; ? = inconclusive; / = no result given; [ ] = another dose, or the depositor's remark. The call rests on the fitted dose curve; in most records, active means well fitted curve in the direction sought with a large enough effect; inconclusive means small, poorly fitted or top-dose-only effect, or another doubt; inactive means no such curve, though single readings can be large; an effect the other way counts as inactive or inconclusive. Potency means the concentration at half of the fitted maximal effect.

SMILES | Rab9 promoter act | NPC1 prom act | FLuc modulator | ELG1 DNA repair | ELG1 genotox | SMN2 splice up
COc1ccccc1OCC(=O)Nc1c2c(nn1-c1ccccc1)CS(=O)(=O)C2 | -2% | 0% | 5% | -30% | 0% | /
CC(C)[C@H](NC(=O)OCc1ccccc1)C(=O)OCC(=O)Nc1ccc(N2CCOCC2)cc1 | 17% | -1% | 1% | 12% | 4% | /
Cc1ccc(N2CC(NC(=O)c3ccc(S(=O)(=O)N4CCOCC4)cc3)CC2=O)cc1 (stereo not drawn) | / | / | 3% | / | / | /
Cc1cccc(-n2cc(-c3ccccc3)c3c(N4CCOCC4)ncnc32)c1 | 4% | -2% | 0% | 18µM* | -11% | -14%
COc1cc2oc(=O)c(CC(=O)N3CCCCC3)c(C)c2cc1Cl | / | / | 1% | / | / | -2%
N/C(=N\OC(=O)c1cccnc1)c1ccc(Cl)cc1Cl | ? | 12% | ? | ? | ? | 13%
COC(=O)c1ccc(NC(=O)Nc2ccccc2C)cc1 | ? | ? | 4.8µM* | -14% | 5% | -21%
CN(C)c1ccc(/C=N/NC(=O)c2ccccc2)cc1 | 0.89µM* | 2.8µM* | 5.4µM* | ? | ? | 11µM*
CCn1cc(C(=O)O)c(=O)c2cnc(N3CCN(C(=S)Nc4ccc(F)cc4)CC3)nc21 | 1% | -21% | -3% | -1% | -2% | /
CC(=O)NNc1nc(-c2ccc(NC(C)=O)cc2)cs1 | -2% | 0% | 1% | 13% | -1% | 13%
COc1ccc(NC(=O)CSC2CCCCC2)cc1 | 3.5µM* | 3.2µM* | 12µM* | ? | ? | 16%
CCOCCCNC(=O)Cn1nc(Cc2ccncc2)c2ccccc2c1=O | -5% | -1% | -2% | -1% | -1% | /
COc1ccc2c(c1)CC/C(=C\c1ccc(OC)c(Cn3nc(C)cc3C)c1)C2=O | -4% | -4% | ? | ? | -21% | -15%
COc1ccccc1-c1nc2cc3ccccc3cc2nc1-c1ccccc1OC | 8% | 3% | 2% | 21µM* | -3% | -34%
CCCS(=O)(=O)N1CC(=O)N(c2ccccc2F)C(C)(C(=O)NC2CCCCCC2)C1 (stereo not drawn) | / | / | 4% | / | / | /
COc1ccc(N=C(NN)c2ccc3ccccc3n2)cc1 | 22% | 17% | 6.7µM* | ? | ? | -1%
O=C(COc1ccc(F)cc1)OCc1cc(=O)n2nc(C3CC3)sc2n1 | / | / | 2% | / | / | /
C/C(=N\Nc1nc(N2CCOCC2)nc(N2CCOCC2)n1)c1cccs1 | -8% | 0% | 2% | -3% | -2% | -3%
O=C(NCc1ccc2c(c1)OCO2)Nc1cccc(Cl)c1 | 25% | 28% | ? | ? | ? | /
C=CCn1c(=S)[nH]c2nc3c(cc2c1=O)CCCC3 | 16% | 19% | -16% | 23% | 16µM* | -14%
O=C(Nc1ccc(OC(F)(F)F)cc1)c1cnc2n(c1=O)CCS2 | 14% | ? | -11% | ? | 7.3µM* | -55%
CCOC(=O)C1=C(CC)Nc2ccccc2N=C1NC(=O)Nc1ccc(Cl)c(Cl)c1 | 0% | -2% | ? | 18µM* | -2% | -12%
COc1ccc(C(=O)COC(=O)C(C(C)C)N2C(=O)C3C4C=CC(C4)C3C2=O)cc1 (stereo not drawn) | -2% | 1% | 19µM* | -12% | -3% | ?
COc1ccc(-n2nc3ccc(NC(=O)c4cccc(OCCC(C)C)c4)cc3n2)cc1 | / | / | 1% | / | / | 5%
CCn1c(SCC(=O)Nc2ccccc2C)nc2nc3c(cc2c1=O)COC(C)(C)C3 | -2% | 2% | -1% | 13µM* | -9% | /
SMILES | Rab9 promoter act | NPC1 prom act | FLuc modulator | ELG1 DNA repair | ELG1 genotox | SMN2 splice up
COc1ccc(NC(=O)CSc2cn(CCNC(=O)c3c(F)cccc3F)c3ccccc23)cc1 | / | / | -16% | / | / | -5%
Cc1cnc(NC(=O)Nc2ccc(Cl)cc2)s1 | -31% | 14% | 4.8µM* | ? | ? | 173%
CCCOc1ccc(CNC(=O)CCCn2nc(C)c3sc4ccccc4c3c2=O)cc1 | / | / | 7.6µM* | / | / | /
CCCCn1c(C)cc2c(c1=O)[C@H]1O[C@](CCCCN3C(=O)c4ccccc4C3=O)(Cc3ccccc31)O2 | 0%[1.84 µM] | -2%[1.84 µM] | -3%[11.5 µM] | / | / | /
Cc1ccc(C(=O)Nc2cccc(C(=O)O)c2)cc1S(=O)(=O)N1CCCCC1 | 0.4µM* | 0.79µM* | 0.34µM* | ? | ? | 11µM*
N=C(N)c1ccc(/C=C\c2ccc(C(=N)N)cc2)cc1 | / | / | / | / | / | -1%[9.22 µM]
CCOC(=O)c1c(C)[nH]c(C(=O)CSc2nnc(CC(C)c3ccccc3)o2)c1C (stereo not drawn) | -13% | -4% | 2% | 0% | -2% | -30%
O=C(Nc1ccccc1Cl)c1csc(-c2cccnc2)n1 | 2.8µM* | 2.8µM* | 12µM* | ? | 18% | /
COCCNC(=O)C1CCN(C(=O)c2cc3sccc3n2Cc2ccc(Cl)cc2)CC1 | / | / | -9% | / | / | -39%
O=C(N/N=C/c1ccc[nH]1)c1cccc([N+](=O)[O-])c1 | -3% | -8% | 1% | 2% | 2% | -2%
O=C(CCCN1CCOCC1)c1ccc2c(c1)OCCO2 | 2µM* | ? | 13µM* | ? | ? | ?
COc1cc2c(cc1OC)C(COc1ccc3c(C)cc(=O)oc3c1)N(C(=O)Cc1ccc(F)cc1)CC2 (stereo not drawn) | / | / | -2% | / | / | -6%
Cc1nc2ccccc2c2oc(C(=O)N3CCC(N4CCCCC4)CC3)cc12 | -12% | -1% | -1% | -1% | 7% | 11%
Cc1ccc(C)c(OCCn2cc(/C=C(\C#N)C(=O)NCc3cccs3)c3ccccc32)c1 | 2% | -2% | 6% | 5.8µM* | -2% | 4%
Cc1cc(C)c(S(=O)(=O)N2CCN(Cc3nc4ccc(C)cc4o3)CC2)c(C)c1 | / | / | -3% | / | / | /
COc1ccc(-c2nc(SCC(=O)NC3CCCC3)c(-c3ccccc3)[nH]2)cc1OC | / | / | 19µM* | / | / | 9%
O=c1c2oc3ccccc3c2n(Cc2ccccc2Cl)c(=O)n1Cc1ccco1 | / | / | -10% | / | / | /
Cc1cc(C(=O)N/N=C/c2cccc(OC(=O)c3ccco3)c2)n[nH]1 | 8% | 2% | 17µM* | ? | 8% | ?
CCN(CC)S(=O)(=O)c1ccc2c(c1)N(CC(=O)Nc1ccc(OC)cc1)C(=O)CS2 | / | / | -2% | / | / | -3%
C=CCn1cccc(C(=O)Nc2ccc(OC)cc2OC)c1=O | 18% | 10% | ? | 5% | 3% | -3%
